Assay outcomes (PubChem)
M4 PAM – potentiates acetylcholine response at human M4 receptor | P08173 | CHO-K1 hM4/Gqi5, Fluo-8 calcium fluorescence, ACh EC20; 0% = ACh EC20, 100% = maximal ACh | activation, % at 3 µM | actives 0.4% (n = 360,000) | AID 624126;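 active = activation above its plate's cutoff, the mean activation of sample wells plus 3 SD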
Target sequence (P08173 whole entry, looked up): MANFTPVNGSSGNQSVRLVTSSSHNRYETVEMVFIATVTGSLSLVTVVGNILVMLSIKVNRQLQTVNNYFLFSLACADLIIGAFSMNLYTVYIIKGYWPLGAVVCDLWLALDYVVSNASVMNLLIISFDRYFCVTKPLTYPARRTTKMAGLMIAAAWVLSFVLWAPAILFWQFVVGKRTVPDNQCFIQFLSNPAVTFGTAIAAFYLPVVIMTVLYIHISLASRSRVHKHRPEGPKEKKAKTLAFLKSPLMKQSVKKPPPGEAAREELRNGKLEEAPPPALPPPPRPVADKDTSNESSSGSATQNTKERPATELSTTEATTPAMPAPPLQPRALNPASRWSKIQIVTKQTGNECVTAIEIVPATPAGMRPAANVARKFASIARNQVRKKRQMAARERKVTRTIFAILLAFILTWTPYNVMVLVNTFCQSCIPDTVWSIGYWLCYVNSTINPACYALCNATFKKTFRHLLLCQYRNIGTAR
M1 ag parental – counter-screen for M1 agonists: effect in parental CHO-K1 cells | AID 602248 | Fluo-8 calcium fluorescence; scaled to maximal ATP response, vehicle zero | actives 0.48% (n = 360,000) | activation, % at 3 µM; in the data active = activation above about 15%;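 also: untransfected CHO-K1 host cells lacking M1 receptor as counterscreen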
M4 ag – agonists of human muscarinic M4 receptor (CHRM4); P08173; CHO-K1 hM4/Gqi5, Fluo-8 calcium fluorescence; vehicle 0%, full acetylcholine response 100%; activation, % at 3 µM; actives 0.14% (n = 360,000); AID 624127;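 active = activation above the run mean over all test wells plus 3 SD, cut at about 32% in these data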;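 also: peak over basal fluorescence ratio per well then scaled between controls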
M1 PAM parental – nonselective activator or artifact in parental CHO-K1 calcium assay. actives 0.02% (n = 360,000). ATP EC20, Fluo-8 calcium fluorescence; 0% at ATP EC20, 100% at ATP max. activation, % at 3 µM;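 active = activation above the run cutoff, the mean activation of all test compounds plus 3 SD, cut at about 40% in these data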;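 also: peak over basal fluorescence ratio in a 140 s read after ATP addition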
CHRM4 antagonist – blocks acetylcholine activation of human M4 receptor | CHO-hM4 cells, ACh EC80, Fluo-8 calcium fluorescence | inhibition, % at 3 µM | actives 0.73% (n = 360,000);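 active = inhibition above its plate's cutoff, the mean inhibition of sample wells plus 3 SD, cut at about 27% in these data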
CHO-K1 Ca antag – M1 antagonist counterscreen hit in parental CHO-K1 cells | ATP-induced calcium, Fluo-8 fluorescence | inhibition, % at 3 µM | actives 0.6% (n = 360,000) | AID 602250;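 active = inhibition above a per-plate cutoff, the plate's mean sample inhibition plus 3 SD, cut at about 24% in these data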
Each line names hits and unclear results; the compound was inactive in the other large screens. Most compounds without a hit are left out; they make up all but 2% or so of the library.

CC1=NOC(=O)/C1=C\c1ccc(-c2cc(Cl)ccc2Cl)o1	none
CCOC(=O)c1c(C)n(C)c2cc(-c3ccc(C)cc3)c(O)cc12	CHO-K1 Ca antag 28
O=C(Nc1ccc(N2CCOCC2)cc1)Nc1ccc(Cl)c(Cl)c1	M4 ag 43.1, CHRM4 antagonist 47.9, CHO-K1 Ca antag 33.3
Brc1cnc(N2CCCCC2)nc1N1CCOCC1	none
CC(NC=C1C(=O)OC(C)(C)OC1=O)C(=O)O (centres undefined)	none
CC(=O)c1ccccc1OCC(O)CN1CCN(C(c2ccccc2)c2ccccc2)CC1 (centres undefined)	CHRM4 antagonist 35
O=C(Nc1nnc([C@H]2C[C@H](O)[C@@H](CO)O2)s1)Nc1cccc2c1CCCC2	none
COc1ccc(C(=O)NNC(=O)C(=O)NC(C)c2ccccc2)cc1OC (centres undefined)	none
O=C(NCCc1c[nH]c2ccccc12)OCCCCOC(=O)NCCc1c[nH]c2ccccc12	CHRM4 antagonist 31.9
Cc1ccc2nc(C(C)(C)C)c(Cc3cccc(Cl)c3)n2c1	CHRM4 antagonist 26.6
COc1ccc(C(C)(NC(C)=O)c2nc(/C=C/c3ccccc3)cs2)cc1 (centres undefined)	CHO-K1 Ca antag 32
CCCCCCn1c(CN2CCC(C)CC2)nc2c1c(=O)n(C)c(=O)n2C	none
COC(=O)C1=C(C)Nc2ncnn2C1c1ccc(OC(=O)c2ccccc2)cc1 (centres undefined)	none
COc1ccccc1C(=O)Nc1ccc(OC(C)C(=O)N2CCOCC2)cc1 (centres undefined)	none
CN(C(=O)c1ccc(NC(=O)Cc2ccccc2)cc1)c1ccccc1	none
CC1CCCN(Cc2ccc(OCc3ccccc3)cc2)C1 (centres undefined)	CHRM4 antagonist 37
O=C(CSc1nc2[nH]ncc2c(=O)n1-c1ccccc1)NCCc1ccccc1	M1 ag parental 17
Cn1c(CCN2CCOCC2)nc2cc(NC(=O)COc3ccccc3)ccc21	CHO-K1 Ca antag 26
O=C(NC1CCCCC1)C(c1ccc(C(F)(F)F)cc1)n1c(=O)c(-c2ccco2)nc2ccccc21 (centres undefined)	none (no result: M1 ag parental, M1 PAM parental, CHO-K1 Ca antag)
COc1ccc(/C=C/c2nc(S(=O)(=O)c3ccccc3)c(NCCCN(C)C)o2)cc1OC	none
COc1ccccc1NC(=O)c1cc2c(=O)n(C)c3ccccc3c2n1C	CHRM4 antagonist 53.7
CC(=O)c1ccc(S(=O)(=O)Nc2ccc(C(=O)N(C)CC(=O)Nc3cccc(C)c3C)cc2)cc1	none
O=C(Nc1ccc(OCC(F)(F)C(F)F)c(C(F)(F)F)c1)c1ccccc1O	CHO-K1 Ca antag 24
O=C(CN1CCOCC1)NCc1ccccc1	none
Cc1ccc(CNC(=O)c2ccc(Cl)cc2[N+](=O)[O-])cc1	CHO-K1 Ca antag 26
O=C(CN1CCOCC1)NCCc1ccccc1	M4 PAM 24
O=c1[nH]c(C2CCN(S(=O)(=O)c3ccc4c(c3)OCCO4)CC2)nc2c1nnn2Cc1ccccc1	CHRM4 antagonist 90
O=C(N/N=C/c1ccco1)c1cc([N+](=O)[O-])cc([N+](=O)[O-])c1	none
COc1ccc(S(=O)(=O)N2CCOC2CNC(=O)C(=O)NCCCN(C)C)cc1C (centres undefined)	none
CCCCn1c(N)c(N(CC(C)C)C(=O)c2ccc([N+](=O)[O-])o2)c(=O)[nH]c1=O	none
Fc1ccccc1CNc1ncnc2sccc12	none
CCc1ccc(N(C(=O)c2ccoc2C)C(C(=O)NC2CCCC2)c2ccc(OC)cc2)cc1 (centres undefined)	CHO-K1 Ca antag 27.6
S=c1[nH]nc(CN2CCCCC2)n1Cc1ccccc1	CHRM4 antagonist 31.5
CC1CN(C(=O)CSc2nnc(C3CCCCC3)n2N)CC(C)O1 (centres undefined)	none
O=c1c2cc([N+](=O)[O-])ccc2nc(CN2CCN(c3ccccn3)CC2)n1-c1ccccc1F	none
CC(C)CC(N)c1csc(NC(=O)NCCc2ccccc2)n1 (centres undefined)	none
c1ccc(Cc2noc(CN3CCCN(C4Cc5ccccc5C4)CC3)n2)cc1	CHRM4 antagonist 51
O=C(Nc1ccc(-c2nc3cccnc3s2)cc1)c1cccnc1Cl	none
COc1ccc(-c2csc(N(CCc3ccc(OC)c(OC)c3)C(=O)COc3ccccc3)n2)cc1	none
CC(C)C(NC(=O)c1ccccc1F)C(=O)NCc1ccc(S(=O)(=O)N2CCOCC2)cc1 (centres undefined)	none
O=C(Nc1cccc(-c2nc3ncccc3o2)c1)c1cc2ccccc2o1	CHO-K1 Ca antag 26
COCC1CCN(C(=O)c2cc(COc3cccc4cnccc34)on2)CC1	none
O=[N+]([O-])c1cc([N+](=O)[O-])c(Oc2cccc3ccccc23)cc1NN1CCCCC1	M4 PAM 30
O=C(Cc1csc(NC(=O)Nc2cccc(Cl)c2)n1)NC1CCCC1	M1 ag parental 16
COc1ccccc1Cc1c(C(C)(C)C)nc2ccc(C)cn12	none
CC1=NOC(=O)/C1=C\c1ccc(-c2ccc(Br)cc2)o1	CHRM4 antagonist 34
Cc1occc1C(=O)NC(C)C(C)(C)C (centres undefined)	CHRM4 antagonist 29
CCOCCN1CCN(C2c3ccccc3CSc3ccccc32)CC1 (centres undefined)	CHRM4 antagonist 99
Cc1cc2c(NCCc3ccccc3)ncnc2s1	CHO-K1 Ca antag 23.7
CC(C)c1ccc(CN2CCC2(C)C(=O)Nc2ccc3c(c2)OCO3)cc1 (centres undefined)	M1 ag parental 17.3
COC(=O)c1ccc(S(=O)(=O)NCCc2ccccc2OC)n1C	M1 ag parental 18
COC(=O)c1ccc(C2C(C(=O)Nc3ccc(C)cc3C)=C(C)Nc3ncnn32)cc1 (centres undefined)	CHO-K1 Ca antag 24
C/C(=C/C(=O)Nc1cccc(F)c1)N1CCCC1	none
O=C1CC(c2ccco2)CC2=C1C1c3ccccc3C(=O)N1c1ccccc1N2 (centres undefined)	none
Nc1c(C(=O)NCc2ccc3c(c2)OCO3)nnn1Cc1ccc(Br)cc1	M1 ag parental 17.9
CCCN1C(=O)/C(=C/c2c(NCCCOCC)nc3c(C)cccn3c2=O)SC1=S	none
O=C(NP(=O)(N1CCCC1)N1CCCC1)C1=C(N2CCOCC2)/C(=C/c2cccc([N+](=O)[O-])c2)CC1	M1 ag parental 17.2
CN1CCN(CCCNC(=O)c2cc3c(=O)n(C)c4ccccc4c3s2)CC1	CHO-K1 Ca antag 29
O=C(CSc1nc2ccccc2o1)Nc1ccc(N2CCOCC2)c(Cl)c1	CHO-K1 Ca antag 28.3
COc1ccc(C(=O)NC(=S)NNC(=O)c2ccncc2)cc1Br	none
Cc1cc(C)nc(N2N=C(C(F)(F)F)CC2=O)n1	none
Brc1ccc(NCc2cccc3ccccc23)nc1	none
O=C(COc1ccc(Cl)cc1Cl)NCc1ccncc1	CHRM4 antagonist 30
COc1ccccc1CNS(=O)(=O)c1cc(-c2cc(C)no2)ccc1C(C)C	none
